Source: PubChem
TLR4-MyD88 BLA: inhibitors of human TLR4-MyD88 binding | hit rate 0.18% among 200,000 | O00206+Q99836 | inhibition, % at 8.4 µM | AID 861 | HeLa CL3-4 TLR4/MyD88 BLA complementation, FRET ratio; in the data active means inhibition above about 25%
NOD2 RIPK2 PPI: blocks binding of human NOD2 to RIPK2; O43353; CHO BLA complementation NOD2-RIPK2, CCF4 ratio; inhibition, % at 4.98 µM; hit rate 0.38% among 360,000; AID 624267; in the data active means inhibition above about 21%
Target sequence (O43353 whole entry, looked up): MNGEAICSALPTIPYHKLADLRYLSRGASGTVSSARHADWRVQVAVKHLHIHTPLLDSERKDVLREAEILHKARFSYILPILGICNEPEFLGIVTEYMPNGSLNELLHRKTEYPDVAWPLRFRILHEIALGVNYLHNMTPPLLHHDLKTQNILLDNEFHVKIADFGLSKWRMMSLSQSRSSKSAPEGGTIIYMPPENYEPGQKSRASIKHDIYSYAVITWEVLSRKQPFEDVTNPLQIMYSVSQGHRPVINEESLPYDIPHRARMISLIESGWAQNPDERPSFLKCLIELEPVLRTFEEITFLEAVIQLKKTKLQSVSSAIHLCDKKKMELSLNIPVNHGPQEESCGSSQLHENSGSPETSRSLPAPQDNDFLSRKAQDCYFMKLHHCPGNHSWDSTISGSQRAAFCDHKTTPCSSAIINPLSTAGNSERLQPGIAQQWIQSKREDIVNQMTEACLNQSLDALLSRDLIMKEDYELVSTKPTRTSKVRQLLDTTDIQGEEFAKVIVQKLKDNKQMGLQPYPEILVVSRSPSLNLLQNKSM
TLR9-MyD88 inh: TLR9-MyD88 interaction inhibition. Q9NR96+Q99836. CHO BLA complementation TLR9-MyD88, CCF4 FRET ratio. inhibition, % at 4.98 µM. hit rate 0.21% among 340,000. AID 504734;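 active means inhibition above the mean over all tested compounds plus 3 SD, cut at about 21% in these data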
NTR1 ag: activates human neurotensin receptor 1; P30989; NTR1-U2OS beta-arrestin-GFP spot imaging, agonist mode; activation, % at 20 µM; hit rate 0.17% among 330,000; AID 493036;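 active means activation at or above 40% of the spot to cytoplasm intensity ratio, with at least 20 cells analyzed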
Beta2AR agonist: human beta-2 adrenergic receptor agonism by FAP; Am2.2-beta2AR cells, FAP receptor internalization, flow cytometry; response, % (no concentration beside the values); hit rate 0.43% among 340,000;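 active means response above a set limit, near 3 SD of response in nonfluorescent compounds, cut at about 42% in these data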
ABHD5-PLIN5 inh: ABHD5-PLIN5 protein interaction inhibition | Q00G26+Q8WTS1 | Split G. princeps luciferase complementation, luminescence, 4 h | inhibition, % at 4 µM | hit rate 0.78% among 360,000 | AID 602281;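 active means inhibition above the mean inhibition across every tested compound plus 3 SD, cut at about 22% in these data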
A number is an active result; . = inactive; / = not tested or not shown. In the library only some 1.5% were active in any assay of this set; here they are far more common.

SMILES | TLR4-MyD88 BLA | NOD2 RIPK2 PPI | TLR9-MyD88 inh | NTR1 ag | Beta2AR agonist | ABHD5-PLIN5 inh
COCCNC(=O)Cn1cc(/C=C2\C(=O)NC(=O)N(c3ccccc3F)C2=O)c2ccccc21 | / | . | . | . | . | .
COc1cc2c(c(OC)c1OC)-c1ccc(SC)c(=O)cc1C(N)CC2 (configuration not stated) | / | . | . | / | . | .
CC(=O)O[C@H]1CC[C@@]2(C)[C@H](C1)C(=O)C[C@H]1[C@@H]3CC[C@@H]4[C@@H](CN5C[C@@H](C)CC[C@H]5[C@@]4(C)O)[C@@H]3C[C@@H]12 | / | . | . | . | . | .
O=S(=O)(c1cc(Cl)cc(Cl)c1)N1Cc2cc(-c3ccccc3)ccc2-n2nncc2C1 | / | . | / | / | / | .
COc1ccccc1N1C(=O)NC(=O)/C(=C\c2cnn(-c3ccccc3)c2)C1=O | . | . | . | . | . | .
COC(=O)C1=Nc2ccccc2/C1=C\c1c(O)n(-c2ccc(OC)cc2)c(=O)[nH]c1=O | . | . | . | . | . | 38
Cc1ccccc1-c1ccc2c(c1)CNCc1cnnn1-2 | / | . | / | / | / | .
CC1=C(C)CN2CC(C#N)=C(N)C2C1 (configuration not stated) | / | . | / | / | / | .
Cc1ccc(/C=C2\C(=O)NC(=S)N(c3ccccc3F)C2=O)s1 | . | . | . | / | 71 | .
COc1ccc(C(=O)OC2C[C@H]3CC[C@@H](C2)N3O)cc1OC (some centres not stated) | / | . | . | . | 62 | .
C=C(C=O)CC1CC(O)[C@]2(C)OC3CC4OC5C[C@]6(C)O[C@]7(C)CCC8OC9C[C@]%10(C)OC%11C(C)=CC(=O)OC%11CC%10OC9C[C@@H](C)C8OC7CC6O[C@]5(C)CC5OC5C4OC3CC2O1 (some centres not stated) | . | . | . | . | 107 | 22
O=c1[nH]c(=O)n(-c2cccc(F)c2)c(O)c1/C=C1\C=Nc2ccccc21 | / | . | . | . | 44 | .
COc1ccc(N2C(=O)/C(=C/c3ccc(N(C)C)o3)C(=O)NC2=S)cc1 | / | . | . | . | . | 23
CCOc1cc(/C=C2/C(=O)NC(=O)N(c3ccc(CC)cc3)C2=O)ccc1OC(=O)c1cccs1 | . | . | . | . | . | 22
O=C1NC(=O)N(Cc2ccco2)C(=O)/C1=C/c1ccc(-c2cccc([N+](=O)[O-])c2)o1 | . | . | . | 58 | . | .
CCOP(=O)(OCC)C(NC(=O)c1ccccc1)C(Cl)(Cl)Cl (configuration not stated) | . | . | . | . | . | .
COCCCNC(=O)Cn1cc(/C=C2\C(=O)NC(=O)N(c3ccccc3F)C2=O)c2ccccc21 | / | . | . | . | . | 27
O=C1NC(=O)N(Cc2ccccc2)C(=O)/C1=C/C=C/c1ccco1 | / | . | . | . | 76 | .
CC(=O)OC(C)(C)/C=C/C(=O)[C@](C)(O)[C@H]1[C@H](O)C[C@@]2(C)[C@@H]3CC=C4[C@H](C[C@H](O)C(=O)C4(C)C)[C@]3(C)C(=O)C[C@]12C | . | . | . | / | 68 | .
CCOC(=O)[C@]12Cc3ccccc3[C@H]1N(C)C(=O)c1cc(OC)ccc12 | / | . | / | / | / | .
C[C@]12C[C@H](O)[C@@H](O)C[C@@H]1CC[C@@H]1[C@@H]2CC[C@]2(C)C(=O)CC[C@@H]12 | / | . | / | / | / | .
CN(C)c1ccc(/C=C2/C(=O)NC(=O)N(Cc3ccco3)C2=O)cc1 | . | . | . | . | . | .
CCn1nc(-c2cccs2)nc2c(=O)n(C)c(=O)nc1-2 | / | . | . | / | 102 | .
COc1ccc(-n2c(CNCCc3ccc(C)cc3)nc3ccccc3c2=O)cc1 | / | . | . | . | . | .
Cc1cc(C)cc(N2C(=O)NC(=O)/C(=C\c3cccn3-c3ccc(Cl)cc3)C2=O)c1 | . | . | . | 50 | . | .
SMILES | TLR4-MyD88 BLA | NOD2 RIPK2 PPI | TLR9-MyD88 inh | NTR1 ag | Beta2AR agonist | ABHD5-PLIN5 inh
CC(=O)OC(C)(C)/C=C/C(=O)C(C)(O)C1C(O)CC2(C)C3CC=C4C(CC(O)C(=O)C4(C)C)C3(C)C(=O)CC12C (configuration not stated) | / | . | . | / | . | .
Cc1cccc(N2C(=O)NC(=O)/C(=C/c3ccc(N4CCOCC4)cc3)C2=O)c1 | . | . | . | . | . | 22
O=C1NC(=O)N(Cc2ccccc2)C(=O)/C1=C/c1cnn(-c2ccccc2)c1 | . | / | / | 47 | / | /
CCn1nc(/C=C/c2ccccc2)nc2c(=O)n(C)c(=O)nc1-2 | . | . | / | . | 68 | .
CCc1ccc(N2C(=O)NC(=O)/C(=C/c3cccn3CCOc3ccc(C)cc3)C2=O)cc1 | . | . | . | . | . | .
CN1C2CCC1CC(OC(=O)c1cccc(O)c1)C2 (configuration not stated) | / | . | . | / | . | .
COc1ccc(-n2c(/C=C/c3ccc(O)cc3)nc3ccccc3c2=O)cc1 | / | . | . | . | . | .
CC(=O)OC(C)(C)/C=C/C(=O)C(C)(O)C1[C@H](O)C[C@@]2(C)C3CC=C4C(CC[C@@H](O)C4(C)C)[C@]3(CO)C(=O)C[C@]12C (some centres not stated) | / | . | . | . | 52 | .
CCOP(=O)(OCC)C(c1ccccc1)N(C)C=O (configuration not stated) | . | 58 | . | . | . | .
COc1cc2c(c(OC)c1OC)-c1ccc(OC)c(=O)cc1C(N)CC2 (configuration not stated) | / | . | . | / | . | .
CC(C)C1CN1CC(O)Cn1ccnc1[N+](=O)[O-] (configuration not stated) | / | . | / | / | / | .
CSc1ccccc1C(=O)C1CCCN(Cc2ccn[nH]2)C1 (configuration not stated) | . | . | . | . | . | .
CCOC(=O)[C@]12Cc3c(cc(OC)c(OC)c3OC)[C@H]1N(C)C(=O)c1cc(OC)ccc12 | / | . | / | / | / | 23
O=C1C2CCCN2C(c2cccc(Cl)c2)N1c1ccccn1 (configuration not stated) | . | . | . | . | . | .
O=[N+]([O-])/C=C/c1c(Cl)cccc1Cl | / | . | . | / | . | 22
Cc1cccc(N=C2c3cc([N+](=O)[O-])ccc3-c3c2cc([N+](=O)[O-])cc3[N+](=O)[O-])c1 | / | . | . | / | . | 22
OCC1CO1 (configuration not stated) | / | . | . | . | . | .
COC(=O)C1=Nc2ccccc2/C1=C\c1c(O)n(-c2ccc(Br)cc2)c(=O)[nH]c1=O | . | . | . | / | . | .
C/C1=C\[C@@H](C)C/C=C/[C@H]2[C@@H]3O[C@]3(C)[C@@H](C)[C@H]3[C@H](Cc4c[nH]c5ccccc45)NC(=O)[C@]32C(=O)/C=C/C(=O)[C@@H]1O | . | . | . | . | 72 | 70
CN1C2CCC1CC(OC(=O)CCN1CCCC1)C2 (configuration not stated) | . | . | . | . | . | .
O=C(CCN1CC1)OCCOC(=O)CCN1CC1 | / | . | . | / | 55 | .
